Assay results as given in PubChem BioAssay AID2546 (National Center for Advancing Translational Sciences (NCATS), 2010).
About 11,000 (3.5%) of roughly 310,000 compounds were called active. Not shown: some 8% with an inconclusive outcome. This excerpt belongs to a sample that is enriched for actives. A number with no mark means an inactive call. The call rests on the fitted dose curve; in most records, active means well fitted inhibition curve with a large enough effect; inconclusive means small, poorly fitted or top-dose-only effect, or effect the other way; inactive means flat fitted curve, though single readings scatter.

Test: VP16 counterscreen qHTS for inhibitors of ROR gamma transcriptional activity;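 further: Gal4-VP16 expression switched on by copper sulfate through the metallothionein promoter; nearly all actives have a fitted effect of over 50% in size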
Settings: Drosophila S2 Gal4-VP16 UAS-luciferase, luminescence, 20 h; series mostly up to 53.6 µM; activity, negative = inhibition: at the top concentration
Text: NIH Molecular Libraries Probe Production Network [MLPCN]
NIH Chemical Genomics Center [NCGC]
Assay Provider: Dan Littman, New York University
The retinoic acid-related orphan receptor (ROR) gamma is a transcription factor that has a central role in the differentiation of Th17 cells, a subset of T helper cells that secrete the inflammatory cytokines IL-17, IL-17F, and IL-22. Th17 cells have been implicated in graft versus host disease, autoimmune disease and asthma. ROR gamma is induced in naive T helper cells in the presence of TGF-beta combined with IL-6, IL-21, or IL-23, and thereafter directs the expression of the Th17 lineage cytokines. To identify nonspecific inhibitors, a Drosophila Schneider cell line was stably transfected with two vectors: a gene expressing a fusion of the Gal4 DNA binding domain and VP16 transactivation domain under the control of the metallothionine promoter and a Photinus luciferase reporter regulated by the Gal4 binding site enhancer, UAS. […] Small molecule inhibitors that inhibit components common to the RORgt and VP16 assays, such as the Gal4 DNA binding domain or the UAS luciferase reporter, will be active in both assays and thus scored as nonspecific.
For screening, 600 cells in 4 uL/well were dispensed into white solid 1536-well plates (Grenier) using a solenoid-based dispenser. Following transfer of 23 nL compound or DMSO vehicle by a pin tool, the plates were incubated 1 hr at ambient temperature, and 1 uL/well copper sulfate (700 uM final concentration) was added. The plates were centrifuged 15 s at 1000 RPM and incubated 20 hr at ambient temperature. After addition of 1.5 uL Photinus luciferase detection reagent, the plates were incubated 10 min at ambient temperature and then read by a ViewLux (Perkin Elmer) to detect luminescence.
On the % scale 0 is the no-effect control and ±100 the full control effect; potency means the concentration at half of the fitted maximal effect.

Structure (SMILES)	activity, negative = inhibition	Potency
CC(=O)Nc1ccc(NC(=O)[C@@H](NC(=O)c2cccc(C)c2)C(C)C)cc1	-0.828%	–
COc1ccc(C(=O)NNC(=S)NC(=O)c2ccccc2)cc1	–	8.91 µM (active)
O=C(CSc1ccc(-c2ccccn2)nn1)Nc1ccccc1	8.15%	–
Cc1ccc(/C=N/NC(=S)Nc2cccc(S(=O)(=O)N(C)C)c2)o1	–	15.8 µM (active)
COc1cc(/C=N/NC(=O)c2ccoc2C)ccc1OCCN1CCCCC1	-3.7%	–
CCOC(=O)[C@@H]1[C@H]2COc3cc(OC)ccc3[C@H]2N2C(=O)N(c3ccc(F)cc3)C(=O)[C@]12C	11.4%	–
CCn1c(=S)sc2c(=O)n(CC(=O)Nc3cccc(Br)c3)c(C)nc21	-2.31%	–
Cc1ccc(C)c(N2CCN(C(=O)CCCCn3c(=O)[nH]c4ccccc4c3=O)CC2)c1	-1.55%	–
CC(C)CNC(=O)C(=O)NCc1ccccc1	-16.5%	–
CSc1ccc(CNCCN2CCOCC2)cc1	1.08%	–
CCc1ccc(-n2c(=S)sc3c(=O)n(-c4ccccc4OC)c(=S)[nH]c32)cc1	-8.14%	–
Cc1ccc(SCc2c(C(=O)N/N=C/C3CC=CCC3)nnn2-c2nonc2N)cc1 (stereo not drawn)	-5.45%	–
Cc1cc(NC(=O)c2ccco2)c(=O)n(Cc2c(F)cccc2Cl)c1	-2.23%	–
CCn1c(C)c(C)c2cc(C(=O)N3CCN(c4cccc(C)c4C)CC3)ccc21	1.57%	–
CN(C(=O)COC(=O)c1nc(Cl)ccc1Cl)C1CCS(=O)(=O)C1 (stereo not drawn)	0.781%	–
CC(=O)N1CCN(c2ccc(NCc3ccc(C(C)C)cc3)cc2)CC1	–	1.12 µM (active)
CCc1ccc(-c2nn(-c3ccccc3)cc2CSC(=N)N)cc1	–	20 µM (active)
CC(C)CC(=O)NC(=S)Nc1cc(C(=O)O)ccc1Cl	-1.81%	–
CCn1c(C(C)NC(=O)c2ccc(C)cc2)n[nH]c1=S (stereo not drawn)	0.348%	–
CCOc1cc(/C=C(/C#N)c2ccc(Cl)cc2)cc(Cl)c1OCC(=O)O	–	0.794 µM (active)
O=C(N/N=C/c1ccc2c(c1)OCO2)c1ccc(Cn2cc([N+](=O)[O-])cn2)o1	-6.56%	–
O=C(NCc1ccc2c(c1)OCO2)c1cc(F)c(F)cc1Cl	-6.45%	–
COc1cc(/C=C/C2=CC(C)(C)NC(=S)N2)cc(OC)c1OC	–	12.6 µM (active)
Cc1ccc2nc(SCC(=O)NC3CCCC3)[nH]c2c1	4.32%	–
O=S(=O)(Cc1cc(Cl)nc(-c2cccnc2)n1)c1ccccc1	-13.2%	–
Cc1ccc(Cn2ccc(NC(=O)c3cc(C(C)C)on3)n2)cc1	10%	–
Cc1c(C)c(C)c(S(=O)(=O)NCCc2ccccn2)c(C)c1C	12.6%	–
COc1ccc(CNC(=O)Cc2ccc(-c3ccccc3)cc2)cc1OC	10.3%	–
